Each structure is given as a SMILES string. This is part of a sample that, as a whole, favours compounds with a hit. Of some 83,000 tested, about 20% had one in any assay.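 Compound tested at a single concentration for 48 hours in 96-well plates; a percent growth value below 10 was scored as active.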 Active and inactive are the calls of the source.

Results on 40 compounds are retold here after PubChem BioAssay (NCI).

The test system of this test is HCT-116 colon. Put plainly: NCI-60 one-dose screen, 48 h (100 = growth as untreated, 0 = no growth, -100 = all killed). The conditions noted are these: 10 µM unless noted. On the procedure: Growth inhibition of the HCT-116 human tumor cell line is measured as a screen for anti-cancer activity. Cells are grown in 96 well plates and exposed to the test compound for 48 hours. Compounds are tested at a single concentration, which is 10^-5 M for most compounds. The reported endpoint is percent growth (GI% or GIPRCNT), where numbers from 0 - 100% represent growth inhibition, and numbers from -100% - 0 represent cell death. For example, a value of 40 represents 60% growth inhibition. A value of 0 means no net growth occurred over the course of the experiment. A value of -40 indicates 40% of cells at the beginning of the experiment died by the end of the experiment. A value of -100 means all cells are dead at the end of the experiment.
NCI-60 Human Tumor Cell Lines Screen was performed using the standard one-dose NCI protocol, which is described in more detail at https://dtp.cancer.gov/discovery_development/nci-60/default.htm.
Compounds with GIPRCNT values below 10 were considered active. Activity score was based on GIPRCNT using the following formula: […]
Score is 0 for GIPRCNT values of 100 or above, 50 for GIPRCNT values of 0, and 100 for GIPRCNT values of -100.
As to `CCN1CCN(C(=O)[C@@]2(C)CC[C@]3(C)CC[C@]4(C)C(=CC(=O)[C@@H]5[C@@]6(C)CC[C@H](OC7C[C@@H](O)[C@@H](O)C(C)O7)C(C)(C)[C@@H]6CC[C@]54C)[C@@H]3C2)CC1` (stereo not given in full), the growth is 1.7% (active).
As to `O=C1c2ccccc2C(=Cc2ccccc2)c2ccccc21`, the growth is 5.11% (active).
Next, `Cc1nn2c(-c3nc4cc(Cl)c(Cl)cc4[nH]3)c(-c3ccc(F)cc3)nc2s1`: 2.83% (active).
Next, `C/C(=N\NC(=O)C(C)SC(C)C(=O)N/N=C(\C)c1cccnc1)c1cccnc1` (stereo not given): 110% (inactive).
Next, `COc1ccc(-c2nc3c(c(C)nn3-c3ccc(F)cc3)c(=O)[nH]2)cc1`: 48.5% (inactive).
As for `COc1ccc2[nH]cc(-c3nc(-c4c[nH]c5ncccc45)cs3)c2c1`, the growth was 18.1% (inactive).
Next, `COC(=O)[C@]12CC[C@@H](C)[C@H](C)[C@@H]1C1=CC[C@@H]3[C@@]4(C)C[C@@H](O)[C@H](O)[C@@](C)(CO)C4=CC[C@@]3(C)[C@]1(C)CC2`: -37.5% (active).
Next, `N#Cc1cnc2cc(OC[C@@H](O)CO)c(NC(=O)CC3CSSC3)cc2c1Nc1ccc(OCc2cccc(F)c2)c(Cl)c1`: -60.5% (active); `Cn1c2c(c3ccc(Cl)cc31)-n1cccc1C2=O`: 76.9% (inactive).
Next, `COc1cc(-c2cc3ncccc3c3nc(OCCN(C)C)c4cccnc4c23)cc(OC)c1OC`: -21.8% (active); `C=C(C)[C@@H]1CC[C@]2(C)CC[C@]3(C)[C@H](CC[C@@H]4[C@@]5(C)CCCNC(C)(C)[C@@H]5CC[C@]43C)[C@@H]12`: 5.39% (active).
`COc1cnc2c(c1)C(=O)c1c-2n(CCCNC(C)C)c(=O)c2cc([N+](=O)[O-])ccc12`: the growth is -51% (active).
As for `COc1ccc(-c2nc3ccccn3c2-c2nc3ccc(Cl)cc3[nH]2)cc1`, the growth was 93.5% (inactive).
In the case of `CC1(C)c2ccccc2C(=O)C1(Br)Cc1ccccc1` (stereo not given), the growth was 54.9% (inactive).
Next, `COc1ccc2c(c1)C/C(=C\c1cc(-c3cc(OC)c(OC)c(OC)c3)n[nH]1)C2=O`: 81.9% (inactive); `Cc1cc2nc3c4cc(N)ccc4n(CCN(C)C)c3nc2cc1C`: 5.51% (active); `COc1cc(-c2cc3cc(O)ccc3oc2=O)cc(OC)c1OC`: 88.9% (inactive).
Turning to `N#C/C(=C\c1ccc(-c2ccccc2)o1)c1nc(-c2ccco2)cs1`, the growth was 87% (inactive).
With `CC1=CC(=O)N(c2cccc3c(N4C(=O)C=C(C)C4=O)cccc23)C1=O`, the growth was 17.8% (inactive).
For `Cn1cc(-c2nc(-c3c[nH]c4ncccc34)cs2)c2cc(Cl)ccc21`, the growth is 32.2% (inactive).
For the compound `O=C1Nc2ccccc2/C1=C/c1cn(CCCn2c3ccccc3c(=O)c3ccccc32)c2ccccc12`, the growth was 87% (inactive).
Next, `COC(=O)[C@]12CC[C@@H](C)[C@H](C)[C@@H]1C1=CC[C@@H]3[C@@]4(C)C=C(O)C(=O)C(C)=C4CC[C@@]3(C)[C@]1(C)CC2`: 18.1% (inactive).
Next, `COc1cc2c(cc1OC)C(=O)/C(=C/c1cc(-c3ccc4c(c3)OCO4)n[nH]1)C2`: -61% (active); `COC(=O)[C@]12CC[C@@H](C)[C@H](C)[C@@H]1C1=CC[C@@H]3[C@@]4(C)C[C@@H](OC(C)=O)[C@H](O)[C@@](C)(COC(C)=O)[C@@H]4[C@H](O)C[C@@]3(C)[C@]1(C)CC2`: -69.5% (active).
In the case of `NC(Cc1ccc(O)cc1)C(=O)N/N=C/c1ccccc1O` (stereo not given), the growth was 97.2% (inactive).
Next, `CC(C)=CCC/C(C)=C/CC/C(C)=C/CC/C(C)=C/CSC[C@H](NC(=O)CCCCCN1CCN(C)CC1)C(=O)NC1CCCCC1`: 6.51% (active).
With `CNC(=O)c1cc(Oc2ccc3nc(NC(=O)Nc4ccc(Cl)cc4)sc3c2)ccn1`, the growth is 47.3% (inactive).
Turning to `Cc1ccc(Cc2cnc(NC(=O)/C=C/c3cccc(C)c3)s2)cc1`, the growth is 2.53% (active).
Next, `O=Cc1nc2ccccc2[nH]1`: 88.5% (inactive); `C=C(C)[C@@H]1CC[C@]2(CN)CC[C@]3(C)[C@H](CC[C@@H]4[C@@]5(C)CCC(=O)NC(C)(C)[C@@H]5CC[C@]43C)[C@@H]12`: 11.7% (inactive); `C/C(Cc1ccc(Cl)cc1)=C(/c1ccc(Cl)cc1)c1ccc(OCCN2CCCC2)cc1`: 30.7% (inactive).
Turning to `COC(=O)C(N)CSC(c1ccccc1)(c1ccccc1)c1ccccc1` (stereo not given), the growth is 15.7% (inactive).
Next, `COc1cccc(-c2nn(-c3ccccc3)cc2-c2ccnc(NCCCNS(=O)(=O)c3ccc(Br)cc3)c2)c1`: 40.8% (inactive); `Nc1nc2c(c(=O)[nH]1)C(c1ccc3c(c1)OCO3)C=C(C(=O)O)N2` (stereo not given): 99.4% (inactive); `N#Cc1cnc2cc(OC[C@@H](O)CO)c(NC(=O)C3CCCC3)cc2c1Nc1ccc(OCc2cccc(F)c2)c(Cl)c1`: -32.2% (active).
For `COc1ccc(/C=C(\C#N)c2cc3ccccc3n2C(C)=O)cc1`, the growth is 81.1% (inactive).
As to `Cc1ccncc1C(=O)O`, the growth was 107% (inactive).
As for `C[C@H]1OC(=O)/C=C/[C@@H](O)[C@@H](O)CCCCCCCC[C@@H]1O`, the growth was 88.4% (inactive).
Regarding `COC(=O)[C@]12CC[C@@H](C)[C@H](C)[C@@H]1C1=CC[C@@H]3[C@@]4(C)C[C@@H](OC(C)=O)[C@H](O)[C@@](C)(CO)[C@@H]4[C@H](O)C[C@@]3(C)[C@]1(C)CC2`, the growth was -65.4% (active).
Regarding `COC(=O)c1cc(=O)nc(N/N=C/c2ccc(C)cc2)s1`, the growth was 105% (inactive).
